40 molecules from PubChem BioAssay (Tox21) can be followed below.

Results filed as inconclusive are left out. Where a call stands in place of a potency, no number is given. Activity calls are given as the source filed them. Calls follow the shape of the dose curve; as a rule, active = well fitted curve in the direction sought with a large enough effect in the repeat runs; inconclusive = weak or mixed curves; inactive = no such curve, though single readings can be large; an effect the other way counts as inactive or inconclusive.

The nature of one experiment: qHTS RealTime-Glo MT Cell Viability Assay in HEK293 cells - 8 hour (AID 1224887). Also: top concentration of the series differs between compounds; nearly all actives have a fitted effect of over 50% in size. As to conditions: RealTime-Glo luminescence; series mostly up to 76.8 µM. The essentials: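 600 HEK293 cells per well, dispensed already mixed with RealTime-Glo MT reagents. Compound dosing came 5 h later. The same wells were read for luminescence at 0, 8, 16, 24, 32 and 40 h of exposure at 37 C.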
In the case of `O=C1NCCN1`, the Potency result is “inactive”.
Same read-out and setting: to `CN1C(=O)CC(C)(c2ccccc2)C1=O` (configuration not stated) belongs “inactive”.
Regarding `Nc1ccc(S(=O)(=O)O)c(N)c1`, the Potency result was “inactive”.

A further experiment is described as follows: A CellTox Green Cytotoxicity Assay to monitor cytotoxicity in HEK293 cells - 16 hour (AID 1224888). Also: nearly all actives have a fitted effect of over 35% in size. As to conditions: CellTox Green fluorescence; series mostly up to 76.8 µM. The essentials:
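Dead-cell fluorescence measured kinetically: asymmetric cyanine dye, HEK293, 600 cells/well, 5 h settle, 23 nL cpd/DMSO, 37 C, reads 0–40 h every 8 h.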
Turning to `CCOC(=O)C(C)Oc1ccc(Oc2nc3ccc(Cl)cc3o2)cc1` (configuration not stated), the Potency entry is “inactive”.
On the same count and under the same terms, to `O=C(N[C@@H](c1ccccc1)[C@@H]1CCCCN1)c1cccc(C(F)(F)F)c1Cl` belongs “inactive”; to `O=C(N/N=C/c1ccc([N+](=O)[O-])o1)c1ccc(O)cc1`, “inactive”; to `CCOC(=N)CC(=O)OCC`, “inactive”.
On the same count and under the same terms, to `COc1ccc([C@@H]2Sc3ccccc3NC(=O)[C@@H]2O)cc1` belongs “inactive”.
The same measure, in the same setting: to `CN1CCN(CCCN2c3ccccc3Sc3ccc(S(=O)(=O)N(C)C)cc32)CC1` belongs “inactive”; to `Cc1nc2ccccc2s1`, “inactive”; to `CCCCC(CC)C(=O)OCCOCCOCCOCCOC(=O)C(CC)CCCC` (configuration not stated), “inactive”.
Regarding `Cc1ccc(S(=O)(=O)NC2CCCCC2)cc1`, the Potency entry is “inactive”.
On the same count and under the same terms, to `CC1(C)C2=CCCC(C)(C)[C@]23CC[C@H]1C3` belongs “inactive”.
Still for that read-out and setting: to `CCCC1C(CC)=CC(CC)=CN1c1ccccc1` (configuration not stated) belongs “inactive”.
The same measure, in the same setting: to `O=C(O)c1cccc(O)c1` belongs “inactive”.
Consider `O=C(C(=O)c1ccccc1)c1ccccc1`, for which the Potency entry is “inactive”.
Turning to `CCCCCCCCCCCC(=O)[O][Sn]([CH2]CCC)([CH2]CCC)[O]C(=O)CCCCCCCCCCC`, the Potency entry is “inactive”.
On to `CCOC(=O)OCC`, for which the Potency result is “inactive”.
Still for that read-out and setting: to `COCCOC` belongs “inactive”.
Still for that read-out and setting: to `O=C(Nc1ccc([N+](=O)[O-])cc1)Nc1ccc([N+](=O)[O-])cc1` belongs “inactive”; to `CNCCCC1c2ccccc2C=Cc2ccccc21`, “inactive”.
`Oc1ccc(Nc2ccccc2)cc1`: the Potency result is “inactive”.
Still for that read-out and setting: to `CC1=C(/C=C/C(C)=C\C=C\C(C)=C\C(=O)O)C(C)(C)CCC1` belongs “inactive”.
Same read-out and setting: to `CCCCC1C(=O)N(c2ccccc2)N(c2ccc(O)cc2)C1=O` (configuration not stated) belongs “inactive”; to `COc1cc2ncnc(Nc3ccc(F)c(Cl)c3)c2cc1OCCCN1CCOCC1`, “inactive”.
The same measure, in the same setting: to `CCOc1cc(N)c(Cl)cc1C(=O)NCC1CN(Cc2ccc(F)cc2)CCO1` (configuration not stated) belongs “inactive”; to `CN1C(=O)CC(C)(c2ccccc2)C1=O` (configuration not stated), “inactive”.

The next experiment can be described thus: qHTS RealTime-Glo MT Cell Viability Assay in HepG2 cells - 0 hour (AID 1224889). Also: nearly all actives have a fitted effect of over 50% in size. Also: potency is read from the fitted curve at half-maximal effect. The conditions noted are these: RealTime-Glo luminescence; series mostly up to 76.8 µM. The essentials: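 HepG2 cells (600/well) were dispensed with RealTime-Glo reagents, incubated 5 h at 37 °C, then treated with compounds in DMSO for up to 40 h. Nonlytic NanoLuc luminescence reflecting viable cells was read at each stated time point.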
On the technique in general: In qHTS, concentration-response curves come from the screen itself.
For the molecule `CCCCCCCCCCCC[N+](C)(C)CC(=O)[O-]`, the Potency result was “inactive”.
As for `CCOC(=O)C(C)Oc1ccc(Oc2nc3ccc(Cl)cc3o2)cc1` (configuration not stated), the Potency entry was “inactive”.
For the molecule `O=C(N[C@@H](c1ccccc1)[C@@H]1CCCCN1)c1cccc(C(F)(F)F)c1Cl`, the Potency result was “inactive”.
Consider `CC(Cl)C(Cl)Cl` (configuration not stated), for which the Potency result is “inactive”.
Still for that read-out and setting: to `CC1=C(C=O)C(C)(C)CCC1` belongs “inactive”.
The same measure, in the same setting: to `CCCCCCCCCCCC[N+](C)(C)CCCS(=O)(=O)[O-]` belongs “inactive”; to `CCCCOC(=O)CCS`, “inactive”; to `COc1ccc([C@@H]2Sc3ccccc3NC(=O)[C@@H]2O)cc1`, “inactive”.
Same read-out and setting: to `Cc1nc2ccccc2s1` belongs “inactive”; to `CCCCC(CC)C(=O)OCCOCCOCCOCCOC(=O)C(CC)CCCC` (configuration not stated), “inactive”.
On to `Cc1ccc(S(=O)(=O)NC2CCCCC2)cc1`, for which the Potency entry was “inactive”.
With `CC1(C)C2=CCCC(C)(C)[C@]23CC[C@H]1C3`, the Potency is 34.7 µM (active).
Still for that read-out and setting: to `O=C(O)c1cccc(O)c1` belongs “inactive”; to `O=C(C(=O)c1ccccc1)c1ccccc1`, “inactive”; to `CCCCCCCCCCCC(=O)[O][Sn]([CH2]CCC)([CH2]CCC)[O]C(=O)CCCCCCCCCCC`, “inactive”.
Same read-out and setting: to `CCOC(=O)OCC` belongs “inactive”; to `CC(=O)Oc1ccc2c(c1)CC[C@@H]1[C@@H]2CC[C@]2(C)[C@@H](O)CC[C@@H]12`, “inactive”.
Regarding `C/C=C/C=C/CCCCCCCO`, the Potency is 13.8 µM (active).
Regarding `NC(=O)N(O)[C@@H]1C=C[C@H](Oc2cccc(Oc3ccc(F)cc3)c2)C1`, the Potency result is “inactive”.
Same read-out and setting: to `Nc1nccs1` belongs “inactive”; to `CC(=O)OCC(=O)[C@H]1CC[C@H]2[C@@H]3CCC4=CC(=O)CC[C@]4(C)[C@H]3CC[C@]12C`, 3.01 µM (active).
Same read-out and setting: to `CC1=C(/C=C/C(C)=C\C=C\C(C)=C\C(=O)O)C(C)(C)CCC1` belongs “inactive”; to `CCCCC1C(=O)N(c2ccccc2)N(c2ccc(O)cc2)C1=O` (configuration not stated), “inactive”.
For `O=C(c1ccc(O)cc1)c1ccc(Cl)cc1`, the Potency entry is “inactive”.
Regarding `O=C(CCC1CCN(Cc2ccccc2)CC1)c1ccc2c(c1)NCCCC2`, the Potency result was “inactive”.
Same read-out and setting: to `O=C1NCCN1` belongs “inactive”; to `CN1C(=O)CC(C)(c2ccccc2)C1=O` (configuration not stated), “inactive”.
Still for that read-out and setting: to `Nc1ccc(S(=O)(=O)O)c(N)c1` belongs “inactive”.

Another experiment is described as follows: A CellTox Green Cytotoxicity Assay to monitor cytotoxicity in HepG2 cells - 8 hour (AID 1224890). Also: nearly all actives have a fitted effect of over 45% in size. The conditions noted are these: CellTox Green fluorescence; series mostly up to 76.8 µM. In short, it runs like this:
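First, HepG2 cells (600/well) mixed with reagent were plated; second, after 5 h at 37 C they received compounds via pintool; third, fluorescence was measured at 0 h through 40 h at 8 h intervals.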
With `CCCCCCCCCCCC[N+](C)(C)CC(=O)[O-]`, the Potency result is “inactive”.
`CCOC(=O)C(C)Oc1ccc(Oc2nc3ccc(Cl)cc3o2)cc1` (configuration not stated): the Potency entry was “inactive”.
With `O=C(N[C@@H](c1ccccc1)[C@@H]1CCCCN1)c1cccc(C(F)(F)F)c1Cl`, the Potency entry is “inactive”.
Still for that read-out and setting: to `CC(Cl)C(Cl)Cl` (configuration not stated) belongs “inactive”; to `CN(C)CCOC1=Cc2ccccc2Sc2ccc(Cl)cc21`, “inactive”.
The same measure, in the same setting: to `CC1=C(C=O)C(C)(C)CCC1` belongs “inactive”; to `O=C(N/N=C/c1ccc([N+](=O)[O-])o1)c1ccc(O)cc1`, “inactive”; to `CCOC(=N)CC(=O)OCC`, “inactive”.
On the same count and under the same terms, to `CCCCOC(=O)CCS` belongs “inactive”.
For the molecule `Cc1nc2ccccc2s1`, the Potency result is “inactive”.
Still for that read-out and setting: to `CCCCC(CC)C(=O)OCCOCCOCCOCCOC(=O)C(CC)CCCC` (configuration not stated) belongs “inactive”.
On the same count and under the same terms, to `Cc1ccc(S(=O)(=O)NC2CCCCC2)cc1` belongs “inactive”; to `CC1(C)C2=CCCC(C)(C)[C@]23CC[C@H]1C3`, “inactive”; to `CCCC1C(CC)=CC(CC)=CN1c1ccccc1` (configuration not stated), “inactive”.
The same measure, in the same setting: to `O=C(C(=O)c1ccccc1)c1ccccc1` belongs “inactive”; to `CCCCCCCCCCCC(=O)[O][Sn]([CH2]CCC)([CH2]CCC)[O]C(=O)CCCCCCCCCCC`, “inactive”; to `CCOC(=O)OCC`, “inactive”.
Turning to `CC(=O)Oc1ccc2c(c1)CC[C@@H]1[C@@H]2CC[C@]2(C)[C@@H](O)CC[C@@H]12`, the Potency entry is “inactive”.
The same measure, in the same setting: to `COCCOC` belongs “inactive”; to `C/C=C/C=C/CCCCCCCO`, “inactive”; to `O=C(Nc1ccc([N+](=O)[O-])cc1)Nc1ccc([N+](=O)[O-])cc1`, “inactive”.
The same measure, in the same setting: to `CNCCCC1c2ccccc2C=Cc2ccccc21` belongs “inactive”; to `Oc1ccc(Nc2ccccc2)cc1`, “inactive”.
On the same count and under the same terms, to `Nc1nccs1` belongs “inactive”.
As for `CC(=O)OCC(=O)[C@H]1CC[C@H]2[C@@H]3CCC4=CC(=O)CC[C@]4(C)[C@H]3CC[C@]12C`, the Potency entry is “inactive”.
On the same count and under the same terms, to `CCCCC1C(=O)N(c2ccccc2)N(c2ccc(O)cc2)C1=O` (configuration not stated) belongs “inactive”; to `O=C(c1ccc(O)cc1)c1ccc(Cl)cc1`, “inactive”; to `Cc1cc(S(=O)(=O)O)ccc1N=Nc1c(O)ccc2ccccc12`, “inactive”.
The same measure, in the same setting: to `CCOc1cc(N)c(Cl)cc1C(=O)NCC1CN(Cc2ccc(F)cc2)CCO1` (configuration not stated) belongs “inactive”.
On the same count and under the same terms, to `O=C(CCC1CCN(Cc2ccccc2)CC1)c1ccc2c(c1)NCCCC2` belongs “inactive”; to `CN1C(=O)CC(C)(c2ccccc2)C1=O` (configuration not stated), “inactive”; to `Nc1ccc(S(=O)(=O)O)c(N)c1`, “inactive”.
